Assay results: PubChem BioAssay AID1159580 (chemical genetic matrix, 2015)
The whole screen tested about 5,500 compounds, of which about 2,000 (36%) were called active. About 18% were inconclusive and are not listed. Rule as the data show it: active = normalized growth mostly below about 0.91 (no sharp cut-off); inconclusive = no clear call, values can overlap the other calls; inactive = mostly above about 0.92. Some of the results follow.

Experiment: chemical genetic growth profiling, strain panel (AID 1159580);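 also: tested at 20 µM; growth read once vehicle control cultures reached saturation at 30 °C; 1 = growth at the plate median or of vehicle wells; lower values mean less growth of the strain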
Details: S. cerevisiae deletion strains, growth OD

Measured: normalized growth

Cc1cc(C(=O)N(c2ccccc2)C(C)C2CC2)c(Cl)cc1Cl (stereo unspecified)
active: locus YHR030C, strain SLT2, hits give low values 0.8 | locus YLR113W, strain HOG1, hits give low values 0.808 | locus YPL256C, strain CLN2, hits give low values 0.848
inactive: locus YAR019C, strain CDC15, hits give low values 0.987 | locus YBL105C, strain PKC1, hits give low values 0.984 | locus YBR135W, strain CKS1, hits give low values 0.984 | locus YBR136W, strain MEC1, hits give low values 0.987 | locus YBR160W, strain CDC28, hits give low values 0.991 | locus YDL017W, strain CDC7, hits give low values 0.978 | locus YDL028C, strain MPS1, hits give low values 0.982 | locus YDL101C, strain DUN1, hits give low values 0.98 | locus YDL108W, strain KIN28, hits give low values 0.978 | locus YDL132W, strain cdc53, hits give low values 0.973 | locus YDL214C, strain PRR2, hits give low values 0.955 | locus YDR052C, strain DBF4, hits give low values 0.985 | locus YDR054C, strain cdc34, hits give low values 0.966 | locus YDR226W, strain ADK1, hits give low values 0.971 | locus YDR477W, strain SNF1, hits give low values 0.942 | locus YER123W, strain YCK3, hits give low values 0.943 | locus YER133W, strain GLC7, hits give low values 0.938 | locus YFL009W, strain cdc4, hits give low values 0.973 | locus YFL029C, strain CAK1, hits give low values 0.984 | locus YFR003C, strain YPI1, hits give low values 0.979 | locus YFR019W, strain FAB1, hits give low values 0.968 | locus YFR028C, strain CDC14, hits give low values 0.979 | locus YGR040W, strain KSS1, hits give low values 0.944 | locus YGR052W, strain FMP48, hits give low values 0.949 | locus YGR092W, strain DBF2, hits give low values 0.989 | locus YHR079C, strain IRE1, hits give low values 0.97 | locus YHR082C, strain KSP1, hits give low values 0.99 | locus YHR205W, strain SCH9, hits give low values 0.985 | locus YIL147C, strain SLN1, hits give low values 0.983 | locus YJL095W, strain BCK1, hits give low values 0.939 | locus YJL128C, strain PBS2, hits give low values 0.92 | locus YJL157C, strain FAR1, hits give low values 0.957 | locus YJR016C, strain ILV3, hits give low values 0.976 | locus YJR066W, strain TOR1 (second series), hits give low values 0.921 | locus YJR066W, strain TOR1, hits give low values 1.03 | locus YKL048C, strain ELM1, hits give low values 0.966 | locus YKL067W, strain YNK1, hits give low values 0.955 | locus YKL101W, strain HSL1, hits give low values 0.953 | locus YKL193C, strain SDS22, hits give low values 0.977 | locus YKL203C, strain TOR2, hits give low values 1.01 | locus YLR133W, strain CKI1, hits give low values 0.965 | locus YLR403W, strain SFP1, hits give low values 0.993 | locus YML070W, strain DAK1, hits give low values 0.925 | locus YMR001C, strain CDC5, hits give low values 0.982 | locus YMR205C, strain PFK2 (second series), hits give low values 0.958 | locus YMR277W, strain FCP1, hits give low values 0.972 | locus YNL006W, strain LST8, hits give low values 0.989 | locus YNL020C, strain ARK1, hits give low values 0.95 | locus YNL161W, strain CBK1, hits give low values 0.979 | locus YNL183C, strain NPR1, hits give low values 1.02 | locus YNL207W, strain RIO2, hits give low values 0.978 | locus YNL222W, strain SSU72, hits give low values 0.988 | locus YNL307C, strain MCK1 (second series), hits give low values 0.941 | locus YOL078W, strain AVO1, hits give low values 0.98 | locus YOL136C, strain PFK27, hits give low values 0.936 | locus YOR061W, strain CKA2, hits give low values 0.958 | locus YOR119C, strain RIO1, hits give low values 1.02 | locus YOR231W, strain MKK1, hits give low values 0.95 | locus YOR329C, strain SCD5, hits give low values 0.984 | locus YPL031C, strain PHO85, hits give low values 0.939 | locus YPL153C, strain RAD53, hits give low values 0.921 | locus YPL204W, strain HRR25, hits give low values 0.918 | locus YPL209C, strain IPL1, hits give low values 0.985 | locus YPR025C, strain CCL1, hits give low values 0.991 | locus YPR106W, strain ISR1, hits give low values 0.982 | locus YPR111W, strain DBF20, hits give low values 0.97 | strain NNK1, hits give low values 0.976 | strain TSCII, hits give low values 0.983
